From PubChem BioAssay (NCI)
About 83,000 compounds went through this panel and 20% of them were active in at least one assay; those are over-represented in the sample as a whole.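 Cells were grown in 96-well plates and exposed to the test compound at a single concentration for 48 hours; results are reported as percent growth, with values below 10 considered active.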 Calls of active or inactive are those of the source.

Experiments:
Assay in all cases: NCI-60 one-dose screen, 48 h (100 = growth as untreated, 0 = no growth, -100 = all killed)
Details in all cases: 10 µM unless noted
SR leukemia = tested on: SR leukemia
RPMI-8226 leukemia = tested on: RPMI-8226 leukemia
OVCAR-8 ovarian = tested on: OVCAR-8 ovarian
OVCAR-5 ovarian = tested on: OVCAR-5 ovarian
OVCAR-4 ovarian = tested on: OVCAR-4 ovarian
SK-OV-3 ovarian = tested on: SK-OV-3 ovarian
IGROV1 ovarian = tested on: IGROV1 ovarian
OVCAR-3 ovarian = tested on: OVCAR-3 ovarian
HS 578T breast = tested on: HS 578T breast
NCI/ADR-RES ovarian = tested on: NCI/ADR-RES ovarian
T-47D breast = tested on: T-47D breast
BT-549 breast = tested on: BT-549 breast
MDA-MB-435 melanoma = tested on: MDA-MB-435 melanoma
SW-620 colon = tested on: SW-620 colon
MCF7 breast = tested on: MCF7 breast
HCT-116 colon = tested on: HCT-116 colon
HCC-2998 colon = tested on: HCC-2998 colon
KM12 colon = tested on: KM12 colon

Measured: growth

Cc1cc(Nc2nc(N3CCOCC3)nc3ccccc23)n[nH]1
inactive: SR leukemia 10.8% | RPMI-8226 leukemia 82.5% | OVCAR-8 ovarian 104% | OVCAR-5 ovarian 88.7% | OVCAR-4 ovarian 52.5% | SK-OV-3 ovarian 20.5% | IGROV1 ovarian 30.9% | OVCAR-3 ovarian 58.6% | HS 578T breast 16.3% | NCI/ADR-RES ovarian 86.3% | T-47D breast 72.5% | BT-549 breast 61.5% | MDA-MB-435 melanoma 57.4% | SW-620 colon 79.3% | MCF7 breast 47.8% | HCT-116 colon 40.1% | HCC-2998 colon 83.4% | KM12 colon 10.3%

O=C1CC(c2nc3ccccc3[nH]2)CN1C1CCCCC1 (stereo unspecified)
inactive: SR leukemia 97.4% | RPMI-8226 leukemia 106% | OVCAR-8 ovarian 95.2% | OVCAR-5 ovarian 108% | OVCAR-4 ovarian 102% | SK-OV-3 ovarian 101% | IGROV1 ovarian 108% | OVCAR-3 ovarian 110% | HS 578T breast 102% | NCI/ADR-RES ovarian 94.2% | T-47D breast 95.6% | BT-549 breast 97.7% | MDA-MB-435 melanoma 107% | SW-620 colon 106% | MCF7 breast 89.7% | HCT-116 colon 109% | HCC-2998 colon 98.7% | KM12 colon 107%

COc1cc(-c2cnc3nonc3n2)c(OC)c2c1OCO2
inactive: SR leukemia 50.1% | RPMI-8226 leukemia 65.7% | OVCAR-8 ovarian 97.8% | OVCAR-5 ovarian 124% | OVCAR-4 ovarian 75.3% | SK-OV-3 ovarian 105% | IGROV1 ovarian 82.7% | OVCAR-3 ovarian 76.9% | HS 578T breast 105% | NCI/ADR-RES ovarian 99.3% | T-47D breast 85.4% | BT-549 breast 105% | MDA-MB-435 melanoma 111% | SW-620 colon 101% | MCF7 breast 81.3% | HCT-116 colon 99.1% | HCC-2998 colon 102% | KM12 colon 103%

CC/C=C\C[C@H](O)C/C=C1/C(=O)C=C[C@@H]1C/C=C\CCCC(N)=O
inactive: OVCAR-8 ovarian 11.6% | OVCAR-5 ovarian 29.8% | OVCAR-4 ovarian 56.4% | SK-OV-3 ovarian 10.9% | IGROV1 ovarian 10.4% | HS 578T breast 55.2% | NCI/ADR-RES ovarian 10.7% | MDA-MB-435 melanoma 23.5%
active: SR leukemia -27% | RPMI-8226 leukemia 6.43% | OVCAR-3 ovarian 3.26% | T-47D breast 1.28% | BT-549 breast -12.6% | SW-620 colon 5.37% | MCF7 breast 7.66% | HCT-116 colon -69% | HCC-2998 colon -73.6% | KM12 colon -38.7%

CN(C)c1ccc(/C=C(\C#N)c2nc3ccccc3s2)cc1
inactive: SR leukemia 87.5% | RPMI-8226 leukemia 111% | OVCAR-8 ovarian 99.5% | OVCAR-5 ovarian 109% | OVCAR-4 ovarian 90.9% | SK-OV-3 ovarian 111% | IGROV1 ovarian 103% | OVCAR-3 ovarian 119% | HS 578T breast 104% | NCI/ADR-RES ovarian 107% | T-47D breast 89.4% | BT-549 breast 72.9% | MDA-MB-435 melanoma 89.1% | SW-620 colon 112% | MCF7 breast 89% | HCT-116 colon 96.8% | HCC-2998 colon 106% | KM12 colon 108%

Cc1ccc(S(=O)(=O)n2cc(-c3csc(-c4cn(C)c5ncccc45)n3)c3ccccc32)cc1
inactive: RPMI-8226 leukemia 71.1% | OVCAR-8 ovarian 80.5% | OVCAR-5 ovarian 81.9% | OVCAR-4 ovarian 71.5% | SK-OV-3 ovarian 70.2% | IGROV1 ovarian 56.3% | OVCAR-3 ovarian 30.3% | HS 578T breast 85.8% | NCI/ADR-RES ovarian 43.3% | T-47D breast 24.4% | BT-549 breast 66.9% | SW-620 colon 40% | MCF7 breast 19.8% | HCT-116 colon 36% | HCC-2998 colon 88.4% | KM12 colon 29.3%
active: SR leukemia 2.53% | MDA-MB-435 melanoma 3.65%

CC(=O)CC(C)(C)c1ccc(Cl)cc1
inactive: SR leukemia 101% | RPMI-8226 leukemia 98.3% | OVCAR-8 ovarian 101% | OVCAR-5 ovarian 95.7% | OVCAR-4 ovarian 93.6% | SK-OV-3 ovarian 107% | IGROV1 ovarian 96% | OVCAR-3 ovarian 97.4% | HS 578T breast 99.5% | NCI/ADR-RES ovarian 96.2% | T-47D breast 94.2% | BT-549 breast 101% | MDA-MB-435 melanoma 104% | SW-620 colon 100% | MCF7 breast 105% | HCT-116 colon 97.5% | HCC-2998 colon 98.7% | KM12 colon 108%

CCN(C(=O)CN1CCN(c2cc3c(cc2F)c(=O)c(C(=O)O)cn3CC)CC1)c1nc(-c2ccccc2)cs1
active: SR leukemia -11% | RPMI-8226 leukemia -3.49% | OVCAR-8 ovarian 7.67% | OVCAR-4 ovarian 3.24% | SK-OV-3 ovarian -2.59% | NCI/ADR-RES ovarian 5.3% | BT-549 breast 3.3% | MDA-MB-435 melanoma -13.9% | MCF7 breast 7.6%
inactive: OVCAR-5 ovarian 35.6% | IGROV1 ovarian 23.3% | OVCAR-3 ovarian 16.8% | HS 578T breast 13.6% | T-47D breast 11.9% | SW-620 colon 13.9% | HCT-116 colon 14% | HCC-2998 colon 19.6% | KM12 colon 12.7%

NC1=CC(=O)C(=O)c2ccccc21
active: MDA-MB-435 melanoma -72.4%
inactive: SR leukemia 81.8% | RPMI-8226 leukemia 79.3% | OVCAR-8 ovarian 64.2% | OVCAR-5 ovarian 93.3% | OVCAR-4 ovarian 69.3% | SK-OV-3 ovarian 92.6% | IGROV1 ovarian 89.7% | OVCAR-3 ovarian 84.1% | HS 578T breast 99.5% | NCI/ADR-RES ovarian 58.7% | T-47D breast 56.4% | BT-549 breast 90.4% | SW-620 colon 98.9% | MCF7 breast 86% | HCT-116 colon 63.4% | HCC-2998 colon 95% | KM12 colon 95.7%

COc1ccc(/C(=C/c2ccc3ccccc3c2)c2nn[nH]n2)cc1OC
active: OVCAR-3 ovarian -17.3% | NCI/ADR-RES ovarian -15.4% | MDA-MB-435 melanoma -41%
inactive: SR leukemia 15% | RPMI-8226 leukemia 16.6% | OVCAR-8 ovarian 40.5% | OVCAR-5 ovarian 60% | OVCAR-4 ovarian 62.7% | SK-OV-3 ovarian 39% | IGROV1 ovarian 48.7% | HS 578T breast 36.5% | T-47D breast 36.1% | BT-549 breast 40.3% | SW-620 colon 29.2% | MCF7 breast 52.3% | HCT-116 colon 17.7% | HCC-2998 colon 55.4% | KM12 colon 24.5%

Clc1cccc(Nc2nc(Nc3cnc4ccccc4c3)c3[nH]cnc3n2)c1
inactive: SR leukemia 80.8% | RPMI-8226 leukemia 78.3% | OVCAR-8 ovarian 75.6% | OVCAR-5 ovarian 89.3% | OVCAR-4 ovarian 93.9% | SK-OV-3 ovarian 71.2% | IGROV1 ovarian 62.3% | OVCAR-3 ovarian 73.6% | HS 578T breast 65.6% | NCI/ADR-RES ovarian 87.2% | T-47D breast 53.7% | BT-549 breast 73.7% | MDA-MB-435 melanoma 84.4% | SW-620 colon 98.1% | MCF7 breast 64.9% | HCT-116 colon 76.4% | HCC-2998 colon 100% | KM12 colon 92.8%

CC[C@]12C=CCN3CC[C@@]4(c5ccc(OC)cc5N(C)[C@H]4[C@@](O)(C(=O)OC)[C@@H]1OC(=O)CCC(=O)N[C@@H](Cc1c[nH]c4ccccc14)C(=O)OC)[C@@H]32
inactive: OVCAR-8 ovarian 93.9% | OVCAR-5 ovarian 90.8% | OVCAR-4 ovarian 89.9% | SK-OV-3 ovarian 100% | IGROV1 ovarian 101% | OVCAR-3 ovarian 86.4% | HS 578T breast 79.4% | NCI/ADR-RES ovarian 105% | T-47D breast 67.8% | BT-549 breast 115% | MDA-MB-435 melanoma 95.3% | SW-620 colon 96.4% | MCF7 breast 90% | HCT-116 colon 100% | HCC-2998 colon 70.6% | KM12 colon 106%
active: SR leukemia -43.1% | RPMI-8226 leukemia -33.4%

CCCC(=O)Oc1ccc(/C(=C(/CC)Cc2ccccc2)c2ccc(OCCN3CCCC3)cc2)cc1
active: SR leukemia 1.36%
inactive: RPMI-8226 leukemia 33.3% | OVCAR-8 ovarian 96.4% | OVCAR-5 ovarian 84.2% | OVCAR-4 ovarian 68.4% | SK-OV-3 ovarian 97% | IGROV1 ovarian 74% | OVCAR-3 ovarian 74.1% | HS 578T breast 82.7% | NCI/ADR-RES ovarian 69.9% | T-47D breast 48.9% | BT-549 breast 85.3% | MDA-MB-435 melanoma 57.1% | SW-620 colon 80.5% | MCF7 breast 24.9% | HCT-116 colon 68.7% | HCC-2998 colon 42.6% | KM12 colon 70.8%

COc1cc(C2C(C(=O)c3cccs3)=C(O)C(=O)N2CCN2CCOCC2)cc(OC)c1OC (stereo unspecified)
inactive: SR leukemia 111% | RPMI-8226 leukemia 108% | OVCAR-8 ovarian 113% | OVCAR-5 ovarian 108% | OVCAR-4 ovarian 110% | SK-OV-3 ovarian 109% | IGROV1 ovarian 100% | OVCAR-3 ovarian 102% | HS 578T breast 112% | NCI/ADR-RES ovarian 107% | T-47D breast 104% | BT-549 breast 107% | MDA-MB-435 melanoma 99.5% | SW-620 colon 97.2% | MCF7 breast 95.1% | HCT-116 colon 101% | HCC-2998 colon 101% | KM12 colon 98.3%

COCCCN=C(N)c1ccc(NC(=O)c2ccc(C(=O)Nc3ccc(C(N)=NCCCOC)cc3)cc2)cc1
inactive: SR leukemia 72.3% | RPMI-8226 leukemia 63.2% | OVCAR-8 ovarian 106% | OVCAR-5 ovarian 110% | OVCAR-4 ovarian 105% | SK-OV-3 ovarian 115% | IGROV1 ovarian 120% | OVCAR-3 ovarian 154% | HS 578T breast 151% | NCI/ADR-RES ovarian 112% | T-47D breast 108% | BT-549 breast 78.6% | MDA-MB-435 melanoma 88.4% | SW-620 colon 106% | MCF7 breast 109% | HCT-116 colon 79.7% | HCC-2998 colon 116% | KM12 colon 132%

Cc1ccc(SCN2CCN(c3cccc(Cl)c3)CC2)cc1
inactive: SR leukemia 91.7% | RPMI-8226 leukemia 164% | OVCAR-8 ovarian 110% | OVCAR-5 ovarian 112% | OVCAR-4 ovarian 108% | SK-OV-3 ovarian 111% | IGROV1 ovarian 80.4% | OVCAR-3 ovarian 106% | HS 578T breast 111% | NCI/ADR-RES ovarian 98.9% | T-47D breast 86.7% | BT-549 breast 62.7% | MDA-MB-435 melanoma 89.7% | SW-620 colon 107% | MCF7 breast 85.2% | HCT-116 colon 91.6% | HCC-2998 colon 100% | KM12 colon 104%

CC#Cc1nc2ccccc2c(=O)[nH]1
active: RPMI-8226 leukemia 2.5% | OVCAR-3 ovarian 4.22%
inactive: SR leukemia 39.4% | OVCAR-8 ovarian 42% | OVCAR-5 ovarian 76.4% | OVCAR-4 ovarian 18.4% | SK-OV-3 ovarian 112% | IGROV1 ovarian 14% | HS 578T breast 58.7% | NCI/ADR-RES ovarian 55% | T-47D breast 67.3% | BT-549 breast 20.4% | MDA-MB-435 melanoma 25.6% | SW-620 colon 40.8% | MCF7 breast 23.5% | HCT-116 colon 41.1% | HCC-2998 colon 13.7% | KM12 colon 41.1%
